Reference: PubChem BioAssay (NCI)
About 83,000 compounds went through this panel and 20% of them were active in at least one assay; those are over-represented in the sample as a whole.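 Values shown are percent growth following 48 h exposure of cells in 96-well plates to a single concentration of compound; below 10 was considered active.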 Values without a mark were called inactive. Active and inactive are the calls of the source.

Each compound was assayed on MDA-MB-468 breast (assay: NCI-60 one-dose screen, 48 h (100 = growth as untreated, 0 = no growth, -100 = all killed)). Conditions: 10 µM unless noted.

For `COc1ccc2c(c1)c(/C=N/Nc1ccnc3cc(Cl)ccc13)cn2C`, which growth is on record?
Its growth is -87.3% (active).

For `Cc1c(O)cc(-c2cnc(Nc3ccccc3)s2)c(O)c1C`, which growth is on record?
The growth was 57.4%.

`CN(C)c1ccc(-c2c(NC(C)(C)C)nc3c(OCCc4ccccc4)cccn23)cc1` was tested. Which growth did it give?
Its growth is -19.6% (active).

With `Nc1nc(=S)c2ncn(C3OC(COP(=O)(O)O)C(O)C3O)c2[nH]1` (stereo not given) as the compound, how does the growth read?
Its growth is 4.34% (active).

`COc1ccc(Nc2ccnc(N3CCN(c4ccnc5cc(Cl)ccc45)CC3)n2)cc1` was tested. Which growth did it give?
Its growth is -16% (active).

Which growth does the source give for `Nc1ncc(-c2ccc3ncnc(Nc4cccc(Cl)c4F)c3c2)cn1` here?
Its growth is -5.52% (active).

For `Cc1nc2sc(C(=O)Nc3cccc(Br)c3)c(N)c2cc1C(O)c1ccccc1` (stereo not given), which growth is on record?
The growth was 11.9%.

With `CC(C)C(=O)OCCOc1ccc(C(C)(C)C)cc1` as the compound, how does the growth read?
The growth was 102%.

With `CCN1CCC2(CC1)OC(c1ccccc1)C(c1ccccc1)O2` (stereo not given) as the compound, how does the growth read?
The growth was 102%.

Which growth does the source give for `COc1cc2nc(Nc3cccc(F)c3)nc(Nc3cc(C)[nH]n3)c2cc1OC` here?
Its growth is -76.6% [20 µM] (active).

With `CC(C)=CCc1c2c(c(O)c3c1O[C@]14C(=C[C@@H]5C[C@H]1C(C)(C)O[C@@]4(C/C=C(/C)C(=O)O)C5=O)C3=O)CC(O)C(C)(C)O2` (stereo not given in full) as the compound, how does the growth read?
The growth was -55.7% (active).

How did the growth turn out when `CN1CCN(CCOc2cc(OC3CCOCC3)c3c(Nc4c(Cl)ccc5c4OCO5)ncnc3c2)CC1` was run?
Its growth is 25.8%.

`CCCOC(=O)n1cccc1` was tested. Which growth did it give?
Its growth is 106%.

`Nn1c(Nc2ccc(S(=O)(=O)Nc3ncccn3)cc2)nnc(/C=C/c2c(O)ccc3ccccc23)c1=O` was tested. Which growth did it give?
Its growth is 96%.

For `COc1cc(-c2nn3c(/C=C4/C(=O)Nc5ccccc54)c(-c4ccc(C)cc4)nc3s2)cc(OC)c1OC`, which growth is on record?
Its growth is 41%.

With `CNc1ccc(Br)c2c1C(=O)c1ccccc1C2=O` as the compound, how does the growth read?
The growth was 112%.

For `O=C1[C@@H]2Cc3c([nH]c4ccccc34)[C@@H](c3ccc(Cl)cc3)N2C(=O)CN1C1CCN(Cc2ccccc2)CC1`, which growth is on record?
Its growth is 49.5%.

Which growth does the source give for `COc1cc(CNC(=O)Cc2ccccc2[N+](=O)[O-])ccc1OCC(=O)NO` here?
The growth was 98.7%.

How did the growth turn out when `CN(C)c1ccc(/C=C/C2=[N+](C)c3ccccc3C2(C)C)cc1` was run?
The growth was 6.5% (active).

For `C/C(=C(\c1ccc(OCCN2CCOCC2)cc1)c1ccc(OC(=O)C2CCCCC2)cc1)c1ccc(Cl)cc1`, which growth is on record?
Its growth is 79.2%.

With `CC(=O)CSC(C)=O` as the compound, how does the growth read?
Its growth is 99.1%.

For `COc1ccccc1/C=N\Nc1ccc([N+](=O)[O-])cn1`, which growth is on record?
The growth was 109%.

How did the growth turn out when `Cc1cc(Nc2cccc(C(F)(F)F)c2)n2c(nc3ccccc32)c1C#N` was run?
The growth was -4.87% (active).

Which growth does the source give for `CCOC(=O)c1cc(C(=O)c2ccc(OC)c(OC)c2)n2ccc(/C=C/c3cc[n+](CC(=O)c4ccc(OC)c(OC)c4)cc3)cc12` here?
Its growth is 71.9%.

How did the growth turn out when `CC(C)(CCc1ccccn1)C(=O)CCCc1ccccn1` was run?
Its growth is 107%.

`N#CCNc1ccc(C(=O)O)cc1` was tested. Which growth did it give?
The growth was 92.8%.

How did the growth turn out when `COc1cc2c(-c3nc4cc(Cl)c(F)cc4s3)cc(=O)oc2c(C)c1OC` was run?
The growth was -58.7% (active).

`COc1cc(Nc2nc(N[C@H]3CCCC[C@@H]3N)nc3cc[nH]c(=O)c23)cc(OC)c1` was tested. Which growth did it give?
Its growth is -24.5% (active).

For `O=C(OCc1ccc2c(Cl)cc(Cl)c(O)c2n1)n1cncn1`, which growth is on record?
The growth was 14%.

`CN1CCN(CCCCCN=c2cc3c(=O)n(CCCCCN4CCN(C)CC4)c(=O)c4c(NCCCCCN5CCN(C)CC5)cc5c(O)n(CCCCCN6CCN(C)CC6)c(=O)c2c5c4-3)CC1` was tested. Which growth did it give?
The growth was -50.8% (active).

`COc1ccc2c(c1)sc1nc(-c3ccccc3)c(-c3ccc(O)c(OC)c3)n12` was tested. Which growth did it give?
Its growth is 107%.

`COc1cc2c3c(c4c5ccccc5[nH]c4c2c(OC)c1OC)C(=O)N(CCN1CCCCC1)C3=O` was tested. Which growth did it give?
Its growth is 63.7%.

With `O=C(CSc1nc2ccccc2c(=O)n1-c1ccccc1)Nc1cccc(C(=O)/C=C/c2ccccc2)c1` as the compound, how does the growth read?
Its growth is 91.3%.

With `CCNC(=O)N1CCc2c(Cl)c3c(c(OC)c2[C@@H]1[C@H]1OCc2c1ccc(OC)c2OC)OCCO3` as the compound, how does the growth read?
Its growth is -8.07% (active).

How did the growth turn out when `N=C(N)c1ccc(-c2ccc(-c3cccs3)s2)nc1` was run?
The growth was -51% (active).

For `COc1ccc(C(=O)c2cc(C)c(OC)c(C)c2)c(OC)c1O`, which growth is on record?
The growth was 20.4%.

For `COc1cc(C(=O)N(C(C)C)C2CCCCC2)cc(OC)c1OC`, which growth is on record?
The growth was 89.8%.

For `Cc1ccc(C(=O)NC2c3ccccc3Oc3ccccc32)cc1`, which growth is on record?
Its growth is 41.8%.

Which growth does the source give for `Oc1ccc(Nc2ccc3ccccc3c2)cc1` here?
Its growth is 30.5%.

How did the growth turn out when `CC(C)/C(=N/O)c1ccccc1` was run?
The growth was 105%.
